Bioassay records: PubChem BioAssay, National Center for Advancing Translational Sciences (NCATS)
Shown are actives, neighbours in structure and some others; about 4.3% of the full set was active somewhere.
GLP-1R inv ag – inverse agonists of human GLP-1 receptor; HEK293 GLP-1R CRE-luciferase, luminescence, 24 h; GLP-1R form is constitutively active; Potency, µM (titrated, usually from 38.3 µM), inactives show top-dose activity change, negative = inhibition, most hits filed as inhibitors; 410,000 tested, 1.6% active; AID 624417; further: potency means the concentration at half of the fitted maximal effect; on the % scale 0 is the no-effect control and ±100 the full control effect; nearly all actives have a fitted effect of over 55% in size
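Constitutively active GLP-1R drives a cAMP-responsive luciferase in stably transfected HEK293 cells; test compounds are added after overnight (12 h) attachment and left 24 hr, and signal loss in luminescence marks inhibition.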
D3 ag – activates the human D3 dopamine receptor; P35462; D3R DiscoveRx beta-arrestin cells, luminescence, 90 min; max activation, %; 410,000 tested, 0.58% active; AID 652048; in the data active means max activation above about 30%; further: 0% is about no effect
Target sequence (P35462 whole entry, looked up): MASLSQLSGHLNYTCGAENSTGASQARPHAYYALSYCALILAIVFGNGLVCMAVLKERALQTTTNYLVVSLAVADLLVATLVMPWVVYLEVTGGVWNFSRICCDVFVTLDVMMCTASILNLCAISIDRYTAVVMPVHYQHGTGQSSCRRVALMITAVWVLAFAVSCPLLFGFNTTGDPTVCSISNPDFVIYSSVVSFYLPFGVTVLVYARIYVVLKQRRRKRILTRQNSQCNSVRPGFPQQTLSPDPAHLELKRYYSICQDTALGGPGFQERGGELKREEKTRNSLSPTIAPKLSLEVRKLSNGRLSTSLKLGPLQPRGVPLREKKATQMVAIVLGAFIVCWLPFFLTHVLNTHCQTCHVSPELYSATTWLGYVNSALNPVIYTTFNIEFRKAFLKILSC
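Agonist-mode cell screen: cells plated at 1500/well and incubated overnight at 37 °C, then exposed to library compounds for 90 min at 37 °C. Detection reagent was added for 30–60 min at room temperature, and luminescence was read.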
GLP1R ag – activates the human GLP-1 receptor; HEK293 GLP-1R CRE-luciferase, luminescence, 4-6 h; cells express a hypersensitive GLP-1R form; 380,000 tested, 0.007% active; AID 624172; P43220; Potency, µM (series often up to 45.6 µM), for the others: top-dose activation, usual class: activators; further: potency means the concentration at half of the fitted maximal effect; % of control where 0% means no effect
D3 antag – antagonists of human D3 dopamine receptor | max response, negative = inhibition, % | D3R cells, DiscoveRx beta-arrestin luminescence, antagonist mode; stronger effect = lower value | 360,000 tested, 2.5% active | P35462; in the data active means max response below about -50%; inconclusive means no clear call, values can overlap the other calls; further: on the % scale 0 is the no-effect control and ±100 the full control effect
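Cells plated overnight at 1500 cells/well, then exposed to library compounds with dopamine controls for 90 minutes at 37 degrees C. DiscoveRx reagent added for 30–60 minutes at room temperature; luminescence read, quantitative HTS format.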
* marks the source's active call; other numbers are inactive results; ? = inconclusive; . = no result shown; [ ] = remark or other dose. Unless noted, the call rests on the fitted dose curve; in most records, active means well fitted curve in the direction sought with a large enough effect; inconclusive means small, poorly fitted or top-dose-only effect, or another doubt; inactive means no such curve, though single readings can be large; an effect the other way counts as inactive or inconclusive.

SMILES	GLP-1R inv ag	D3 ag	GLP1R ag	D3 antag
COC(=O)Cc1ccc(OC2(C)CCN(Cc3ccccc3)C2)cc1 (stereo not given)	1%	-12	-1%	-89*
OC[C@H]1O[C@@H](n2cnc3c2NC=NC[C@H]3O)C[C@@H]1O	.	44*	-4%	.
CC1=C(C(=O)NCc2ccccc2Cl)C2(CCCCCC2)OC1=O	?	-12	.	.
Cc1cccc(NC(=O)c2ccc(N3CCCCC3)c([N+](=O)[O-])c2)n1	-4%	7	0%	26
CCCN(CC(=O)Nc1ccccc1OC)C(=O)c1cc(-c2cccs2)nn1-c1ccccc1	11µM*	-8	4%	25
CCOC(=O)c1c(C)[nH]c(CCC(=O)NCCCN2CCN(c3ccccc3F)CC2)c1C	-31%	12	.	.
CCCS(=O)(=O)c1nc(S(=O)(=O)c2ccc(C)cc2)c(N2CCCC(C)C2)s1 (stereo not given)	13µM*	-4	0%	-8
O=C(Nc1ccccc1F)c1ccc(CN2CCN(c3ccccc3)CC2)cc1	?	-2	18%	-54*
O=C(Nc1ccccc1)OC[C@H](CN1CCCCC1)OC(=O)Nc1ccccc1	.	.	10%[19.8 µM]	.
O=C(NCC(O)c1ccc([N+](=O)[O-])cc1)C(c1ccccc1)c1ccccc1 (stereo not given)	?	2	15%	-2
O=C1C2CCCCN2C(=O)N1CCCCN1CCN(c2cccc(C(F)(F)F)c2)CC1 (stereo not given)	?	-26	-1%	-140*
COc1ccc(C[C@H]2CN3C(=NC[C@@H]3Cc3ccccc3)N2CCNC(=O)CCC2CCCCC2)cc1	?	-32	9%	-62*
O=C(NC1CCN(Cc2ccccc2)CC1)c1c(Cl)cccc1Cl	-43%	-9	11%	-10
CCC1=Nc2cc(C(=O)NCc3ccco3)ccc2Sc2ccc(Cl)cc21	?	-2	0%	-11
Cc1ccc(NC(=O)CCNS(=O)(=O)c2ccc3c(c2)CCC(=O)N3)c(Br)c1	-15%	4	-7%	23
O=C(Nc1cccnc1)c1cc(-c2cccnc2)nc2ccc(Br)cc12	31%	55*	1%	25
O=C(NCCc1ccccc1)C1CCN(Cc2cc3ccccc3n2Cc2ccccc2)CC1	?	-16	.	.
Cc1cc(OCc2cc(C(=O)N(C)Cc3ccccn3)no2)cc(C)c1Cl	2µM*	1	0%	4
O=[N+]([O-])c1ccc(CSc2nnc(Cc3ccccc3)n2-c2ccc(F)cc2)cc1	10µM*	-4	23%	-9
COc1ccccc1CNC(=O)CSc1ncc(C(=O)Nc2ccccc2)c(=O)n1C	0%	-10	-4%	-69*
CCC1CCCCN1Cc1cn2c(-c3ccc(Br)cc3)nnc2s1 (stereo not given)	7%	-3	-4%	.
COc1ccc2ccccc2c1CN1CCN(Cc2ccccc2)CC1	0%	-30	-3%	-71*
CC1(C)CCC[C@]2(C)C(CS(=O)c3ccccc3)=C(C=O)CC[C@@H]12 (stereo not given in full)	2.8µM*	-2	10%	7
N#Cc1cccc(C(c2nnnn2C2CCCC2)N2CCCCCC2)c1 (stereo not given)	?	-4	19%	-54*
O=C(Nc1ccc2ccccc2c1)c1onc2c1CCCC2	8.9µM*	7	-1%	0
SMILES	GLP-1R inv ag	D3 ag	GLP1R ag	D3 antag
O=C(NCc1ccccc1C(F)(F)F)c1cccc2c1C(=O)c1ccc(N3CCC(N4CCCCC4)CC3)cc1S2(=O)=O	-8%	6	3%	12
COc1ccc(Cc2c(C)nn(-c3nc(C)c(C(=O)Nc4ccc(C)cc4C)s3)c2C)cc1	10%	-8	.	.
CC(C)CCn1nnnc1C(c1ccc(F)cc1)N1CCN(C(=O)c2ccco2)CC1 (stereo not given)	?	0	0%	-76*
COc1ccc(S(=O)(=O)NCC2CCCN(Cc3ccccc3Cl)C2)cc1 (stereo not given)	?	-15	18%	-52*
O=C(NC(c1ccccc1)c1ccc2ccccc2n1)C1CCN(Cc2ccc(Cl)c(Cl)c2)CC1 (stereo not given)	?	-29	-4%	-124*
CCOc1ccc(CCNC(=O)c2nn(C)c3c2CSc2ccc(C)cc2-3)cc1OCC	10µM*	3	.	.
C=CC(C)(C)c1c(O)c(CC=C(C)C)c(O)c2c(=O)c3ccc(O)c(O)c3oc12	?	89*	-3%	81
Oc1c(Cl)cc(Cl)cc1CNc1ccc(Br)cn1	?	5	2%	-55*
O=c1cc(CSc2ccc(Cl)cc2)nc(-c2ccccc2)[nH]1	5%	-5	6%	-17
O=C(NC(c1ccc2ccccc2n1)c1cccs1)C1CCN(Cc2cccc(C(F)(F)F)c2)CC1 (stereo not given)	?	-24	7%	?
Cc1ccccc1OCC(=O)Nc1ccc2c(c1)Cc1ccccc1-2	41%	11	7%	14
CCOC(=O)C(=CNc1ccc2c(c1)CCN2C(C)=O)C(=O)OCC	50%	32*	10%	126
Cc1cc(C(=O)COC(=O)c2ccc(O)cc2)c(C)n1CCc1ccc(F)cc1	?	16	8%	4
Cc1ccccc1CCNC(=O)c1ccc(Cn2c(=O)c3cccn3c3cccnc32)cc1	-16%	-7	.	.
CCOC(=O)Cn1c(=O)oc2cc(S(=O)(=O)Nc3cccc(C)c3)ccc21	-2%	-4	2%	-59*
C(=C\c1ccccc1)/CN1CCN(C(c2cccs2)c2nnnn2Cc2ccccc2)CC1 (stereo not given)	?	-18	-1%	-73*
COc1cc(-c2cc(C(=O)N3CCN(c4ccccn4)CC3)c3ccccc3n2)cc(OC)c1OC	0%	0	4%	14
COc1ccc(-n2nnc(-c3nc(-c4cccs4)no3)c2N)cc1OC	14%	4	.	.
CC1CCN(S(=O)(=O)c2cc(C(=O)NCc3ccc(N(C)C)cc3)n(C)c2)CC1	-16%	6	1%	.
Cc1ccc(CNC(=O)Cn2c(=O)n(-c3cccc(Cl)c3)c(=O)c3sc4ccccc4c32)cc1	-8%	5	-1%	.
COc1ccc(Cl)cc1Cn1c(C)c(C(=O)NCc2ccc(C#N)cc2)sc1=O	?	-1	21%	-50*
COc1cccc(CNC(=O)CCC2CCCN(C(=O)CCC(F)(F)F)C2)c1 (stereo not given)	3%	-7	1%	-27
Cc1cc(Br)ccc1NC(=O)COc1cc(=O)n(C)c2ccccc12	2%	-11	3%	.
COc1cc([N+](=O)[O-])cc(/C=N/N(CCC#N)C(C)=O)c1O	?	-12	3%	-59*
OC(COc1ccccc1)CN1CCN(Cc2ccc3c(c2)OCO3)CC1 (stereo not given)	-6%	2	10%	12
CCN1CCCC1CNc1ccc(S(C)(=O)=O)cc1[N+](=O)[O-] (stereo not given)	?	-18	17%	-54*
COc1ccc(CCNC(=O)c2ccc3c(c2)ncn3-c2ccc(C(C)C)cc2)cc1OC	?	3	.	.
O=C(NC1CCN(C(=O)NCc2ccccc2)CC1)c1cccc(F)c1	-7%	3	0%	3
